Z-score, activity, negative = inhibition and Potency data for nine molecules are collected here from PubChem BioAssay (NCATS).

A short description of experiment [1]: qHTS for identification of novel therapeutic agents for treatment of microphthalmiaassociated transcription factor (MiT) renal cell carcinoma (RCC) (AID 1963991).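 Further: curves scaled with 100% = DMSO viability and 0% = empty wells.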 As to conditions: CellTiter-Glo, 48 h, stronger effect = lower value. A digest of the protocol:
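UOK109/UOK124/UOK145 (TFE3 fusions, three partners); 500 cells/well; MIPE v4.0, 1912 cpds, 11 conc.; 48 h, 37 C; CellTiter-Glo, 15 min RT; lum. Norm.: DMSO 100%, empty 0%.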

Experiment [2] in a line: qHTS profiling for inhibitors of Plasmodium falciparum proliferation (AID 504749). Further: nearly all actives have a fitted effect of over 60% in size. Further: potency means the concentration at half of the fitted maximal effect.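 On activity, negative = inhibition: 0% = DMSO vehicle and full inhibition = artemisinin control.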 As to conditions: P. falciparum in erythrocytes, SYBR Green DNA, 72 h. In outline: (§1)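 Quantitative HTS: compounds pinned into medium, infected erythrocytes added (0.3% parasitemia, 2.5% hematocrit), 72 h culture at 37 C under 5% CO2. Saponin/Triton lysis with SYBR Green I, overnight RT, then fluorescence read.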

A further experiment concerns 3D7. Described as above. The conditions noted are these: P. falciparum in erythrocytes, SYBR Green DNA, 72 h; series mostly up to 28.7 µM. A digest of the protocol: as §1
The next experiment concerns 7G8. The experiment is described as above. As to conditions: P. falciparum in erythrocytes, SYBR Green DNA, 72 h; series mostly up to 28.7 µM. A digest of the protocol: as §1
A further experiment relates to AA1029. The description is as above. The conditions noted are these: P. falciparum in erythrocytes, SYBR Green DNA, 72 h; series mostly up to 28.7 µM. In outline: as §1
Another experiment has as its system AS120. The description is as above. The conditions noted are these: P. falciparum in erythrocytes, SYBR Green DNA, 72 h; series mostly up to 28.7 µM. In outline:
as §1

The test system of a further experiment is ATS95. The experiment is described as above. As to conditions: P. falciparum in erythrocytes, SYBR Green DNA, 72 h; series mostly up to 28.7 µM. A digest of the protocol: as §1
Another experiment concerns C2A. The description is as above. As to conditions: P. falciparum in erythrocytes, SYBR Green DNA, 72 h; series mostly up to 28.7 µM. A digest of the protocol: as §1
The subject of another experiment is CP191. The experiment is described as above. The conditions noted are these: P. falciparum in erythrocytes, SYBR Green DNA, 72 h; series mostly up to 28.7 µM. In outline:
as §1

A further experiment concerns CP192. Described as above. The conditions noted are these: P. falciparum in erythrocytes, SYBR Green DNA, 72 h; series mostly up to 28.7 µM. In outline:
as §1

For the next experiment, the system named is CP194. The description is as above. The conditions noted are these: P. falciparum in erythrocytes, SYBR Green DNA, 72 h; series mostly up to 28.7 µM. A digest of the protocol: as §1
The subject of a further experiment is CP201. The description is as above. The conditions noted are these: P. falciparum in erythrocytes, SYBR Green DNA, 72 h; series mostly up to 28.7 µM. A digest of the protocol:
as §1

A further experiment has as its system CP203. The description is as above. As to conditions: P. falciparum in erythrocytes, SYBR Green DNA, 72 h; series mostly up to 28.7 µM. In outline: as §1
The next experiment concerns CP211. The description is as above. The conditions noted are these: P. falciparum in erythrocytes, SYBR Green DNA, 72 h; series mostly up to 28.7 µM. In outline:
as §1

In another experiment the test system is CP215. The experiment is described as above. As to conditions: P. falciparum in erythrocytes, SYBR Green DNA, 72 h; series mostly up to 28.7 µM. A digest of the protocol:
as §1

The test system of the next experiment is CP217. Described as above. As to conditions: P. falciparum in erythrocytes, SYBR Green DNA, 72 h; series mostly up to 28.7 µM. A digest of the protocol: as §1
Another experiment concerns CP237. Described as above. As to conditions: P. falciparum in erythrocytes, SYBR Green DNA, 72 h; series mostly up to 28.7 µM. In outline:
as §1

In the next experiment the test system is CP238. The experiment is described as above. As to conditions: P. falciparum in erythrocytes, SYBR Green DNA, 72 h; series mostly up to 28.7 µM. In outline: as §1
Another experiment has as its system ATS189. Described as above. As to conditions: P. falciparum in erythrocytes, SYBR Green DNA, 72 h; series mostly up to 28.7 µM. In outline:
as §1

The subject of a further experiment is CP185. Described as above. As to conditions: P. falciparum in erythrocytes, SYBR Green DNA, 72 h; series mostly up to 28.7 µM. In outline:
as §1

Setting [3] is: TFE3-RCC UOK109 viability, measured here: UOK109 Z-AUC.
The mark [4] stands for this setting: TFE3-RCC viability, measured here: UOK124 Z-AUC.
The mark [5] stands for this setting: TFE3-RCC viability, measured here: UOK145 Z-AUC.
Setting [6] is: at 28.7 µM (top of the series), parasite line B.
[7] abbreviates: at 28.7 µM (top of the series), parasite line A.

Records with an inconclusive call do not appear. Calls of active or inactive are those of the source. The call rests on the fitted dose curve; in most records, active means well fitted inhibition curve with a large enough effect; inconclusive means small, poorly fitted or top-dose-only effect; inactive means flat fitted curve, though single readings scatter.

Turning to `c1ccc2[nH]c(-c3cscn3)nc2c1`, the z-score is -0.345 in experiment [1] (setting [3]), 0.601 in [1] (setting [4]) and -0.852 in experiment [1] (setting [5]). The activity, negative = inhibition in experiment [2] (setting [6]) is -25.8% (inactive). In addition, the Potency entry with 3D7, in the experiment on 7G8, in the experiment on AA1029, with AS120, in the experiment on ATS95 and with C2A was “inactive” throughout. For the same molecule, the Potency result in the experiment on CP191, with CP192, in the experiment with CP194, with CP201, in the experiment on CP203 and in the experiment with CP211 was “inactive” throughout. Besides, the Potency entry with CP215, in the experiment with CP217, in the experiment on CP237 and in the experiment on CP238 was “inactive” each time.
As to `Cc1nc2n(c(=O)c1CCN1CCC(c3noc4cc(F)ccc34)CC1)CCCC2`, the z-score is 0.0752 in experiment [1] (setting [3]), 0.441 in experiment [1] (setting [4]) and 0.372 in [1] (setting [5]). The results for the activity, negative = inhibition in [2] (setting [7]) and in [2] (setting [6]) were 8.34% (inactive) and 15.8% (inactive), respectively. For the same molecule, the Potency entry in the experiment on 3D7, in the experiment on AA1029, in the experiment on AS120, in the experiment with ATS189, with ATS95 and with C2A was “inactive” each time. For the same molecule, the Potency entry in the experiment with CP185, in the experiment on CP191, with CP192, in the experiment on CP194, with CP201 and in the experiment on CP203 was “inactive” each time. The Potency result in the experiment on CP211, in the experiment with CP215, in the experiment on CP217 and in the experiment on CP238 was “inactive” each time. Besides, the Potency in the experiment with 7G8 was 10000 nM (active).
On to `CCCCN(CCCC)CCC(O)c1cc2c(Cl)cc(Cl)cc2c2cc(C(F)(F)F)ccc12` (stereo not given), for which the z-score in experiment [1] (setting [3]) was 0.318; in experiment [1] (setting [4]) it was 0.539; in [1] (setting [5]), 0.552. Moreover, the Potency in [2] (parasite line A) was 7.9 nM (active); in [2] (parasite line B), 5.6 nM (active); with 3D7 it was 3.2 nM (active); in the experiment with 7G8 it was 1.1 nM (active); with AA1029, 6.3 nM (active); in the experiment on AS120, 5.6 nM (active). In addition, the Potency is 5.6 nM (active) with ATS189; 7.9 nM (active) in the experiment on ATS95; 25.1 nM (active) in the experiment with C2A; 28.2 nM (active) with CP185; 12.6 nM (active) with CP191; 10.2 nM (active) with CP192. The Potency with CP194 was 32.2 nM (active); in the experiment on CP201, 51 nM (active); in the experiment with CP203, 22.8 nM (active); with CP211, 64.2 nM (active); in the experiment on CP215, 28.7 nM (active); in the experiment with CP217, 12.6 nM (active). The values for the Potency in the experiment on CP237 and in the experiment on CP238 were 5.6 nM (active) and 7.9 nM (active), respectively.
For `NNc1nncc2ccccc12`, the z-score in [1] (setting [3]) was -0.0991; in experiment [1] (setting [4]), 0.525; in [1] (setting [5]), 0.517. Also, the activity, negative = inhibition is -1.16% (inactive) in [2] (at 12.8 µM (top of the series), parasite line A) and -10.3% (inactive) in experiment [2] (at 12.8 µM (top of the series), parasite line B). The Potency in the experiment with 7G8 was 891 nM (active); in the experiment with ATS189, 3550 nM (active); with CP191, 3550 nM (active). Besides, the Potency result with AA1029, with ATS95, in the experiment on C2A, in the experiment on CP185, with CP192 and with CP194 was “inactive” in each case. Moreover, the Potency entry in the experiment with CP201, in the experiment with CP211, in the experiment with CP217 and in the experiment on CP238 was “inactive” throughout.
On to `O=C(O)c1cn(-c2ccc(F)cc2)c2cc(N3CCNCC3)c(F)cc2c1=O`, for which the z-score stood at 0.863 in experiment [1] (setting [3]), 0.568 in experiment [1] (setting [4]) and 0.628 in experiment [1] (setting [5]). Further, the activity, negative = inhibition in experiment [2] (setting [7]) was -18.3% (inactive); in [2] (setting [6]), -17.6% (inactive). Also, the Potency result in the experiment on 3D7, in the experiment with AS120, in the experiment on ATS189, in the experiment with C2A, with CP191 and in the experiment with CP192 was “inactive” in each case. Besides, the Potency result in the experiment on CP217 was “inactive”.
On to `CCC1=C(C)CN(C(=O)NCCc2ccc(S(=O)(=O)NC(=O)NC3CCC(C)CC3)cc2)C1=O` (stereo not given), for which the z-score is 0.704 in experiment [1] (setting [3]), 0.513 in experiment [1] (setting [4]) and 0.718 in experiment [1] (setting [5]). Besides, the activity, negative = inhibition is 6.02% (inactive) in experiment [2] (setting [7]) and 7.16% (inactive) in experiment [2] (setting [6]). Besides, the Potency result with 3D7, in the experiment on 7G8, in the experiment on AA1029, with AS120, with ATS189 and in the experiment with ATS95 was “inactive” in each case. Also, the Potency entry in the experiment with C2A, in the experiment with CP185, in the experiment on CP191, with CP192, in the experiment with CP194 and in the experiment with CP201 was “inactive” each time. Further, the Potency result in the experiment on CP203, with CP211, with CP215, with CP217, with CP237 and in the experiment with CP238 was “inactive” throughout.
In the case of `CS(=O)(=O)OCCCCOS(C)(=O)=O`, the z-score came out at 1.01 in experiment [1] (setting [3]), 2.44 in [1] (setting [4]) and 1.02 in [1] (setting [5]). The results for the activity, negative = inhibition in experiment [2] (setting [7]) and in [2] (setting [6]) were 5.89% (inactive) and -1.27% (inactive), respectively. The Potency entry in the experiment with 3D7, with 7G8, with AA1029, in the experiment with AS120, with ATS189 and with ATS95 was “inactive” throughout. For the same molecule, the Potency entry in the experiment on C2A, with CP185, in the experiment with CP191, in the experiment with CP192, in the experiment with CP194 and in the experiment with CP201 was “inactive” in each case. For the same molecule, the Potency entry in the experiment on CP203, with CP211, in the experiment on CP215, in the experiment on CP217, in the experiment on CP237 and with CP238 was “inactive” each time.
In the case of `CC(C)(S)[C@@H](N)C(=O)O`, the values for the z-score in experiment [1] (setting [3]), in experiment [1] (setting [4]) and in [1] (setting [5]) were 0.813, 0.506 and 1.37, respectively. Also, the activity, negative = inhibition is 1.57% (inactive) in experiment [2] (setting [7]) and -13.2% (inactive) in experiment [2] (setting [6]). Moreover, the Potency result in the experiment with 3D7, in the experiment on 7G8, with AA1029, in the experiment with AS120, in the experiment with ATS189 and in the experiment on ATS95 was “inactive” each time. In addition, the Potency result in the experiment on C2A, with CP185, in the experiment on CP191, in the experiment on CP194, with CP201 and in the experiment on CP203 was “inactive” throughout. Also, the Potency result in the experiment with CP211, in the experiment with CP215, in the experiment on CP217, with CP237 and with CP238 was “inactive” throughout.
`O=c1oc2cc(O)ccc2s1`: the values for the z-score in [1] (setting [3]), in experiment [1] (setting [4]) and in experiment [1] (setting [5]) were 0.879, 0.455 and 1.32, respectively. Besides, the activity, negative = inhibition was -2.41% (inactive) in [2] (setting [7]) and -10.3% (inactive) in [2] (setting [6]). For the same molecule, the Potency entry in the experiment on 3D7, in the experiment with AA1029, in the experiment with AS120, with ATS189, in the experiment with ATS95 and with C2A was “inactive” each time. Moreover, the Potency entry in the experiment on CP185, with CP191, in the experiment with CP192, in the experiment with CP194, in the experiment on CP201 and in the experiment on CP203 was “inactive” in each case. Also, the Potency entry in the experiment with CP211, in the experiment with CP215, in the experiment with CP217, in the experiment with CP237 and in the experiment on CP238 was “inactive” in each case.
